Calls of active or inactive are those of the source. How the source made its calls: active means hit-call score of the fitted dose curve at least 0.9, where 1 is the maximum; inactive means score below 0.9.
Assay: ATG_E_Box_CIS: Attagene CIS-FACTORIAL HepG2 Assay for human Enhancer Box (E-box) (AID 2282936)
Details: HepG2 E-box cis-reporter transcription, actives raise or lower the signal
Protocol: ATG_CIS is a cell-based, multiplexed-readout assay that uses HepG2, a human liver cell line, with measurements taken at 24 hours after chemical dosing in a 24-well plate.ATG_E_Box_CIS is one of 52 assay component(s) measured or calculated from the ATG_CIS assay. It is designed to make measurements of mRNA induction, a form of inducible reporter, as detected with fluorescence intensity signals by Reverse transcription polymerase chain reaction (RT-PCR) and Capillary electrophoresis technology.Data from the assay component ATG_E_Box_CIS was analyzed into 1 assay endpoint. This assay endpoint, ATG_E_Box_CIS, was analyzed with bidirectional fitting relative to DMSO as the negative control and baseline of activity. Using a type of inducible reporter, measures of mRNA for gain or loss-of-signal activity can be used to understand the reporter gene at the transcription factor-level as they relate to the gene USF1. Furthermore, this assay endpoint can be referred to as a primary readout, because this assay has produced multiple assay endpoints where this one serves a reporter gene function. To generalize the intended target to other relatable targets, this assay endpoint is annotated to the dna binding intended target family, where the subfamily is basic helix-loop-helix protein.
Human liver HepG2 cells are transiently transfected with multiple reporter transcription units (MRTUs) in 6-well plates using FuGene 6 reagent (Roche; 3 ml FuGene/1 mg DNA). The MRTU constructs are regulated by a cis-regulating element (promoter). […] A major difference between the CIS and TRANS system is that in CIS activities of endogenous TFs are measured, whereas the TRANS assay evaluates changes in activities of exogenous, chimeric NR-Gal4 proteins. […] At the end of 24 hour incubation, total RNA was isolated using TriZol reagent (Invitrogen). The isolated RNA is then reverse-transcribed using oligo(dT) primer and Mo-MLV reverse transcriptase (Invitrogen) with DNAse I (Ambion) treatment for 30 min. The one-tenth of the produced cDNA was amplified by PCR using Taq DNA polymerase (Invitrogen) and two reporter sequence-specific primers. The PCR products were fluorescently labeled by primer extension with 6-arboxyfluorescein (6-FAM) 5'-labeled reporter sequence-specific primer (2 min at 95 C, 20 s at 68 C and 10 min at 72 C) and these products were digested with 5U of HpaI (New England Biolabs) for 2h at 37 C. The fragments were purified using Qiaquick PCR columns (Qiagen), analyzed on an ABI 3130xL genetic analyzer (Applied Biosystems) with peak positions identified by using a set of X-rhodamine (ROX)-labeled MapMarker1000 molecular weight standards (BioVentures). The raw capillary electrophoresis data was processed using Attagraph software (Attagene).

| Compound | outcome | AC50 |
| --- | --- | --- |
| COC(=O)C=Cc1ccccc1 | inactive | – |
| Cc1ccc(C)c(OCCCC(C)(C)C(=O)O)c1 | inactive | – |
| O=C1CCCCCCCCCCC1 | inactive | – |
| CCC(C)c1ccccc1 (stereo not given) | inactive | – |
| CCOB(OCC)OCC | inactive | – |
| O=C(Oc1ccccc1)c1ccccc1C(=O)Oc1ccccc1 | inactive | – |
| CC=C(C)C(C)=O | inactive | – |
| O=S(=O)(O)c1ccc(N=Nc2c(O)ccc3ccccc23)cc1 | inactive | – |
| CC1(C)C(=O)N(CO)C(=O)N1CO | inactive | – |
| C=CCCCCCCCCOC(C)=O | inactive | – |
| N#CC1(N)CCCCC1 | inactive | – |
| Cc1ccccc1CCO | inactive | – |
| O=C(O[C@@H]1Cc2c(O)cc(O)cc2O[C@@H]1c1cc(O)c(O)c(O)c1)c1cc(O)c(O)c(O)c1 | inactive | – |
| COC(=O)CC(C)CCC=C(C)C (stereo not given) | inactive | – |
| CCC(C)C(=O)OCCc1ccccc1 (stereo not given) | inactive | – |
| O=C(OCc1ccccc1)c1ccc(O)cc1 | – | 171 µM (active) |
| C=CCOC(=O)c1ccc(C(=O)OCC=C)c(C(=O)OCC=C)c1 | – | 140 µM (active) |
| CC(=O)CCC=C(C)C | inactive | – |
| C=C(C)C(=O)OCC(O)COc1ccc(C(C)(C)c2ccc(OCC(O)COC(=O)C(=C)C)cc2)cc1 (stereo not given) | inactive | – |
| NC(=O)Nc1ccccc1 | inactive | – |

| Compound | outcome | AC50 |
| --- | --- | --- |
| CCCSSCCC | inactive | – |
| CCc1occc(=O)c1O | inactive | – |
| CC(C)CC(=O)OCc1ccccc1 | inactive | – |
| CC1=CC=C(C(C)C)CC1 | inactive | – |
| CCCCCCC=O | inactive | – |
| COc1ccc(-c2coc3cc(O)cc(O)c3c2=O)cc1 | inactive | – |
| CCOc1ccc(NC(N)=O)cc1 | inactive | – |
| N#Cc1ccc(C(c2ccc(C#N)cc2)n2cncn2)cc1 | inactive | – |
| CCNc1nc(NC(C)(C)C)nc(OC)n1 | inactive | – |
| Cc1cc(C)c(C=O)c(C)c1 | inactive | – |
| CC(c1cc(C(C)(C)C)cc(C(C)(C)C)c1O)c1cc(C(C)(C)C)cc(C(C)(C)C)c1O | inactive | – |
| Oc1ccccc1Cc1ccccc1O | inactive | – |
| C=Cc1cccc(C)c1 | inactive | – |
| CC(=O)OC1CCCCC1 | inactive | – |
| CN1CCN(C)CC1 | inactive | – |
| OCCCc1ccccc1 | inactive | – |
| CC(C)(C)NC(=O)[C@H]1CC[C@H]2[C@@H]3CC[C@H]4NC(=O)C=C[C@]4(C)[C@H]3CC[C@]12C | inactive | – |
| Cc1c(C(=O)c2c[nH]n(C)c2=O)ccc(S(C)(=O)=O)c1C1=NOCC1 | inactive | – |
| CC(C)(C)N | inactive | – |
| CCCCC(CC)COS(=O)(=O)O (stereo not given) | inactive | – |

Source: PubChem BioAssay (EPA / NIEHS)
